PubChem BioAssay (EPA / NIEHS)
Calls of active or inactive are those of the source. How the source made its calls: active means hit-call score of the fitted dose curve at least 0.9, where 1 is the maximum; inactive means score below 0.9.

Assay: CEETOX_H295R_DOC: CeeTox H295R High-throughput Steroidogenesis Assay for DOC (AID 2283439)
Settings: actives raise or lower the signal
Procedure, shortened: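 Secreted DOC was quantified from H295R media by HPLC-MS/MS after 48 h chemical exposure following 48 h forskolin (10 uM) prestimulation. Values were fitted in both directions relative to DMSO, the negative control and baseline.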

Row | SMILES | outcome | AC50
1 | CCC(C)c1cc([N+](=O)[O-])cc([N+](=O)[O-])c1OC(=O)OC(C)C (stereo not drawn) | inactive | –
2 | CC(CN=Cc1ccccc1O)N=Cc1ccccc1O (stereo not drawn) | – | 1.7 µM (active)
3 | COCCc1ccc(OCC(O)CNC(C)C)cc1 (stereo not drawn) | inactive | –
4 | CC1(C)C(=O)N(Cl)C(=O)N1Br | inactive | –
5 | COc1ccc(N=Nc2cc(C)c(N=Nc3ccc(S(=O)(=O)O)cc3)cc2OC)cc1 | inactive | –
6 | CC(C)Nc1nc(N)nc(Cl)n1 | inactive | –
7 | CCOC(=O)[C@@H](C)Oc1ccc(Oc2nc3ccc(Cl)cc3o2)cc1 | – | 22.8 µM (active)
8 | CCc1cc(C(C)(C)C)c(O)c(C(C)(C)C)c1 | inactive | –
9 | C=C1CC[C@H](O)C/C1=C/C=C1\CCC[C@]2(C)[C@@H]([C@H](C)/C=C/[C@H](C)C(C)C)CC[C@@H]12 | – | 87.2 µM (active)
10 | Nc1ccc(N)c2c1C(=O)c1ccccc1C2=O | – | 4.43 µM (active)
11 | COc1ccc(CCN2CCC(Nc3nc4ccccc4n3Cc3ccc(F)cc3)CC2)cc1 | – | 1.52 µM (active)
12 | CCCCCCCCN1CCCC1=O | inactive | –
13 | Cc1cc(=O)oc2cc(N(C)C)ccc12 | inactive | –
14 | BrCc1cccc(Oc2ccccc2)c1 | inactive | –
15 | CC(C)(C)CC(C)(C)c1ccc(OCCOCC[N+](C)(C)Cc2ccccc2)cc1 | inactive | –
16 | CC=Cc1ccc(OCC)c(O)c1 | inactive | –

Assay: CEETOX_H295R_PROG: CeeTox H295R High-throughput Steroidogenesis Assay for Progesterone (PROG) (AID 2283442);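 on AC50: human H295R adrenal cells primed with 10 µM forskolin before dosing; progesterone secreted into medium by H295R cells measured by HPLC-MS/MS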
Settings: actives raise or lower the signal
Procedure, shortened: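 Steps: seed H295R cells and let them adhere overnight; prime 48 h with 10 uM forskolin; dose with compound in DMSO at 0.1% final for 48 h; extract medium steroids with MTBE; measure progesterone by LC-MS/MS. MTT viability was run in the same wells.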

Row | SMILES | outcome | AC50
17 | CCC(C)c1cc([N+](=O)[O-])cc([N+](=O)[O-])c1OC(=O)OC(C)C (stereo not drawn) | inactive | –
18 | CC(CN=Cc1ccccc1O)N=Cc1ccccc1O (stereo not drawn) | inactive | –
19 | OCc1cccc(Oc2ccccc2)c1 | inactive | –
20 | COCCc1ccc(OCC(O)CNC(C)C)cc1 (stereo not drawn) | inactive | –
21 | CC1(C)C(=O)N(Cl)C(=O)N1Br | inactive | –
22 | COc1ccc(N=Nc2cc(C)c(N=Nc3ccc(S(=O)(=O)O)cc3)cc2OC)cc1 | – | 50 µM (active)
23 | CC(C)Nc1nc(N)nc(Cl)n1 | inactive | –
24 | CCOC(=O)[C@@H](C)Oc1ccc(Oc2nc3ccc(Cl)cc3o2)cc1 | – | 25.7 µM (active)
25 | CCc1cc(C(C)(C)C)c(O)c(C(C)(C)C)c1 | inactive | –
26 | C=C1CC[C@H](O)C/C1=C/C=C1\CCC[C@]2(C)[C@@H]([C@H](C)/C=C/[C@H](C)C(C)C)CC[C@@H]12 | – | 84.3 µM (active)
27 | Nc1ccc(N)c2c1C(=O)c1ccccc1C2=O | inactive | –
28 | COc1ccc(CCN2CCC(Nc3nc4ccccc4n3Cc3ccc(F)cc3)CC2)cc1 | – | 0.789 µM (active)
29 | CCCCCCCCN1CCCC1=O | inactive | –
30 | Cc1cc(=O)oc2cc(N(C)C)ccc12 | inactive | –
31 | BrCc1cccc(Oc2ccccc2)c1 | inactive | –
32 | CC(C)(C)CC(C)(C)c1ccc(OCCOCC[N+](C)(C)Cc2ccccc2)cc1 | inactive | –
33 | CC=Cc1ccc(OCC)c(O)c1 | – | 20.7 µM (active)
